The panel holds about 83,000 compounds, 20% with a hit somewhere; the sample as a whole holds those more often.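 For each line, cells grew in 96-well plates with the test compound present at a single concentration for 48 hours.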 Values without a mark were called inactive. The source made the active and inactive calls. How the source made its calls: active means growth percent below 10; inactive means the rest.
Experiments:
Experiment in all cases: NCI-60 one-dose screen, 48 h (100 = growth as untreated, 0 = no growth, -100 = all killed)
Conditions in all cases: 10 µM unless noted
SR leukemia = system: SR leukemia
RPMI-8226 leukemia = system: RPMI-8226 leukemia
OVCAR-8 ovarian = system: OVCAR-8 ovarian
OVCAR-5 ovarian = system: OVCAR-5 ovarian
OVCAR-4 ovarian = system: OVCAR-4 ovarian
SK-OV-3 ovarian = system: SK-OV-3 ovarian
IGROV1 ovarian = system: IGROV1 ovarian
OVCAR-3 ovarian = system: OVCAR-3 ovarian
HS 578T breast = system: HS 578T breast
NCI/ADR-RES ovarian = system: NCI/ADR-RES ovarian
T-47D breast = system: T-47D breast
BT-549 breast = system: BT-549 breast
MDA-MB-435 melanoma = system: MDA-MB-435 melanoma
SW-620 colon = system: SW-620 colon
MCF7 breast = system: MCF7 breast
HCT-116 colon = system: HCT-116 colon
HCC-2998 colon = system: HCC-2998 colon
KM12 colon = system: KM12 colon

Row | Compound | growth (SR leukemia) | growth (RPMI-8226 leukemia) | growth (OVCAR-8 ovarian) | growth (OVCAR-5 ovarian) | growth (OVCAR-4 ovarian) | growth (SK-OV-3 ovarian) | growth (IGROV1 ovarian) | growth (OVCAR-3 ovarian) | growth (HS 578T breast) | growth (NCI/ADR-RES ovarian) | growth (T-47D breast) | growth (BT-549 breast) | growth (MDA-MB-435 melanoma) | growth (SW-620 colon) | growth (MCF7 breast) | growth (HCT-116 colon) | growth (HCC-2998 colon) | growth (KM12 colon)
1 | O=C1c2cc3c(cc2-c2c1c1ccc(F)cc1c(=O)n2CCCNCCO)OCO3 | -25.7% (active) | -12.5% (active) | -33% (active) | -59.4% (active) | -76.9% (active) | -33.7% (active) | -5.09% (active) | -28.1% (active) | 3.15% (active) | -13.8% (active) | -17.7% (active) | -20% (active) | -71.5% (active) | -41.5% (active) | -65.5% (active) | -43.1% (active) | -65.7% (active) | -29.9% (active)
2 | Nc1n[nH]c2ccc([C@@H]3Nc4ccc5cn[nH]c5c4[C@H]4C5CCC(C5)[C@@H]34)cc12 (stereo partly drawn) | 14.3% | 40.3% | 35.5% | 40.3% | 35.2% | 37.7% | 22.1% | -5.18% (active) | 21.2% | 20.7% | 57.5% | 20.9% | -47.7% (active) | 19% | 15.2% | 12.9% | 24.3% | 17.6%
3 | COC(=O)c1cccc(NC(=O)c2ccc(-c3cccc(N)c3)o2)c1 | 95.8% | 78.8% | 75.7% | 107% | 101% | 105% | 100% | 107% | 92.2% | 99.7% | 88.1% | 93.5% | 98.8% | 104% | 92.4% | 108% | 101% | 98%
4 | COc1ccc(S(=O)(=O)N2CCN(C)CC2)cc1NC(=O)c1[nH]c(C)c2c1CCCCC2=O | 58.2% | 32.6% | 63% | 59.5% | 57% | 44.7% | 47% | 66.6% | 28.9% | 96.9% | 44.1% | 90.4% | 42.1% | 70.7% | 30% | 53.5% | 64.4% | 64.7%
5 | COc1ccc(/C=C\c2cc(OC)c(OC)c(OC)c2)cc1OC(=O)c1cccc(Cn2cc(CCOC(=O)[C@H](N)Cc3cn(C)c4ccccc34)nn2)c1 | -0.0904% (active) | 25.9% | 23% | 41% | 20.9% | 34.7% | 16.2% | 1.65% (active) | 26.9% | 6.28% (active) | 70.2% | 3.82% (active) | -32.7% (active) | 28.6% | 12.6% | 3.68% (active) | 20.7% | 5.51% (active)
6 | CCNC(=O)Oc1ccc(/C(=C(\C)c2ccc(Cl)cc2)c2ccc(OCCN3CCCCC3)cc2)cc1 | -20.8% (active) | -4.11% (active) | 70.4% | 74.9% | 43.7% | 63.2% | 56.8% | 60.8% | 55.9% | 64.9% | 27.8% | 72.8% | 43.4% | 9.64% (active) | 21.7% | 37.4% | 75.1% | 37.3%
7 | Cc1ccc(/C=C2\SC(=S)N(CC(=O)NCCCN3CCOCC3)C2=O)cc1 | 97.2% | 95.9% | 96.4% | 101% | 91.3% | 82.7% | 107% | 102% | 87.4% | 96.5% | 90.4% | 102% | 99.4% | 103% | 91.5% | 100% | 102% | 105%
8 | O=C1/C(=C/c2ccc3c(c2)OCO3)SC(=S)N1CCc1ccc(O)cc1 | 101% | 89.8% | 101% | 111% | 82.9% | 104% | 75.9% | 101% | 96.7% | 97.4% | 59.2% | 96.6% | 94% | 111% | 112% | 101% | 103% | 86.3%
9 | O=C(O)c1c(=O)cccc2ssc12 | -9.58% (active) | 4.35% (active) | 24.1% | -52.8% (active) | -37.1% (active) | 39.1% | 76.1% | -34.3% (active) | 22.4% | 29.2% | -43% (active) | 20.2% | 23.3% | -34.4% (active) | -17% (active) | 2.36% (active) | 13.5% | 3.59% (active)
10 | COc1ccc(-n2nc(C)c3c(Nc4ccc(NC(=O)Nc5c(Cl)cccc5Cl)cc4)ncnc32)cc1 | 32.2% | 50.7% | 56% | 97.8% | 60.9% | 83.3% | 71.7% | 40.8% | 71.7% | 55.9% | 40% | 57.9% | 49.1% | 48.6% | 58.5% | 25% | 51% | 18%
11 | Cn1ccnc1C(=O)/C=C/c1ccc(CC(=O)Nc2ccccc2)cc1 | -10.7% (active) | -12.5% (active) | -0.35% (active) | 29.6% | 31.4% | 27.3% | 12.7% | -7.34% (active) | 37.2% | 13.5% | 15.2% | 22.4% | 13.5% | 2.2% (active) | 12% | 18.2% | 29% | 3.7% (active)
12 | COc1cccc(NC(=O)c2sc3nc(C)c(C(C)=O)cc3c2N)c1 | 19% | 52.2% | 63.5% | 112% | 63.7% | 25.2% | 59.7% | 17.8% | 43.3% | 34.1% | 54% | 53.7% | -41.1% (active) | 39.3% | 30.1% | 37.8% | 54.5% | 37.8%
13 | CSc1ccc(-c2ccccc(=O)c2O)cc1 | 5.18% (active) | 10.1% | 14.6% | 52.9% | 32.5% | 11.8% | 12.7% | 25.1% | 56.4% | 5.46% (active) | 27% | 29.7% | 23.5% | 29.2% | 15.8% | 20% | 44% | 23.1%
14 | CCNC(=O)Oc1ccc(/C(=C(\C)c2ccc(Cl)cc2)c2ccc(OCCN(CC)CC)cc2)cc1 | -26.8% (active) | -11.4% (active) | 64.8% | 85.9% | 40.5% | 61.5% | 49.2% | 53.9% | 47.1% | 57.3% | 25.5% | 68.8% | 25% | 2.28% (active) | 16.5% | 38.6% | 51% | 37.5%
15 | CN(Cc1cc(Cl)cc(Cl)c1O)Cc1cc(Cl)cc(Cl)c1O | 62.6% | 70.7% | 63.6% | 89.8% | 40.2% | 78.3% | 54.2% | 49.1% | 92.8% | 62.4% | 76.4% | 86.4% | 68.2% | 73.2% | 67.6% | 58.9% | 83.5% | 74.8%
16 | Cn1cc(C(=O)c2nc(-c3c[nH]c4ccc(F)cc34)no2)c2cc(F)ccc21 | 48.1% | 98.8% | 95.9% | 95.5% | 97.5% | 83.6% | 66.8% | 97.4% | 91.3% | 84% | 92.1% | 92.5% | 64% | 87.9% | 58.1% | 99.8% | 97.4% | 79.2%

— PubChem BioAssay (NCI)
